{"source": "PubChem BioAssay", "note": "Unmarked numbers belong to inactive results. Unless noted, how the calls were made is not given here.", "data": [{"system": "Hepatitis C virus NS3 helicase", "experiment": "blockers of NS3h binding to ssDNA – biochemical, fluorescence polarization, LOPAC1280 library, primary screen (AID 687035; in the data active means inhibition above about 37%)", "settings": "Purified HCV NS3 helicase, Cy5-dT15 ssDNA binding fluorescence polarization; hits give high values; concentration not given here", "units": {"inhibition": "%"}, "values": [{"molecule": "O=C(O)[C@@H]1C[C@H](C(=O)O)N1", "inhibition": -1}, {"molecule": "NCCNC(=O)c1ncsc1-c1cccc(F)c1", "inhibition": -3}, {"molecule": "CC(COc1ccc(/C=C/c2ccccc2)cc1)[N+](C)(C)C", "note": "(centres undefined)", "inhibition": -1}, {"molecule": "COc1ccccc1N1CCN(CCN(C(=O)c2ccc(I)cc2)c2ccccn2)CC1", "inhibition": -4}, {"molecule": "CCCCN1CCC(n2c(=O)[nH]c3ccccc32)CC1", "inhibition": -2}, {"molecule": "CCCn1c(=O)c2[nH]c(-c3ccc(OCC(=O)NCCN)cc3)nc2n(CCC)c1=O", "inhibition": -2}, {"molecule": "CCCCCCCCCCCCCCCCCCNC(=O)OCC(COP(=O)([O-])OCC[n+]1ccsc1)OC", "note": "(centres undefined)", "inhibition": 0}, {"molecule": "O=C(O)/C=C/C(O)c1ccc(Cl)cc1", "note": "(centres undefined)", "inhibition": 1}, {"molecule": "Ic1ccc(N2CCN(Cc3c[nH]c4ncccc34)CC2)cc1", "inhibition": 6}, {"molecule": "CN1CCc2cc(O)c(O)cc2C(c2ccccc2)C1", "note": "(centres undefined)", "inhibition": -5}, {"molecule": "COc1cc2nc(N3CCN(C(=O)OCc4ccccc4)C(C(=O)NC(C)(C)C)C3)nc(N)c2cc1OC", "note": "(centres undefined)", "inhibition": -3}, {"molecule": "O=C(O)[C@@H]1C[C@@H](C(=O)O)N1", "inhibition": -1}]}, {"system": "not listed separately", "experiment": "compounds altering Cy5-DNA-NS3h complex signal – biochemical, LOPAC1280, artefact control for HCV NS3 helicase inhibitor project (AID 687037)", "settings": "Cy5-DNA-NS3h complex fluorescence interference counterscreen", "values": [{"molecule": "O=C(O)[C@@H]1C[C@H](C(=O)O)N1", "fluorescence ratio (interference)": 1.1}, {"molecule": "NCCNC(=O)c1ncsc1-c1cccc(F)c1", "fluorescence ratio (interference)": 1}, {"molecule": "CC(COc1ccc(/C=C/c2ccccc2)cc1)[N+](C)(C)C", "note": "(centres undefined)", "fluorescence ratio (interference)": 1}, {"molecule": "COc1ccccc1N1CCN(CCN(C(=O)c2ccc(I)cc2)c2ccccn2)CC1", "fluorescence ratio (interference)": 0.9}, {"molecule": "CCCCN1CCC(n2c(=O)[nH]c3ccccc32)CC1", "fluorescence ratio (interference)": 1}, {"molecule": "CCCn1c(=O)c2[nH]c(-c3ccc(OCC(=O)NCCN)cc3)nc2n(CCC)c1=O", "fluorescence ratio (interference)": 1}, {"molecule": "CCCCCCCCCCCCCCCCCCNC(=O)OCC(COP(=O)([O-])OCC[n+]1ccsc1)OC", "note": "(centres undefined)", "fluorescence ratio (interference)": 1}, {"molecule": "O=C(O)/C=C/C(O)c1ccc(Cl)cc1", "note": "(centres undefined)", "fluorescence ratio (interference)": 1}, {"molecule": "Ic1ccc(N2CCN(Cc3c[nH]c4ncccc34)CC2)cc1", "fluorescence ratio (interference)": 0.9}, {"molecule": "CN1CCc2cc(O)c(O)cc2C(c2ccccc2)C1", "note": "(centres undefined)", "fluorescence ratio (interference)": 1}, {"molecule": "COc1cc2nc(N3CCN(C(=O)OCc4ccccc4)C(C(=O)NC(C)(C)C)C3)nc(N)c2cc1OC", "note": "(centres undefined)", "fluorescence ratio (interference)": 1}, {"molecule": "O=C(O)[C@@H]1C[C@@H](C(=O)O)N1", "fluorescence ratio (interference)": 1}]}]}
